Laboratory results from PubChem BioAssay (Tox21).
Records with an inconclusive call do not appear. Activity calls are given as the source filed them. Calls follow the shape of the dose curve; as a rule, active = well fitted curve in the direction sought with a large enough effect in the repeat runs; inconclusive = weak or mixed curves; inactive = no such curve, though single readings can be large; an effect the other way counts as inactive or inconclusive.

Legend:
[1] = A CellTox Green Cytotoxicity Assay to monitor cytotoxicity in HEK293 cells - 32 hour (AID 1224881); also: nearly all actives have a fitted effect of over 40% in size
Outline: (§1)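 Cytotoxicity was tracked continuously in HEK293 cells by a DNA-binding dye excluded from viable cells. Compounds were transferred in DMSO 5 h after seeding; fluorescence was recorded at intervals up to 40 h.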

[2] = A CellTox Green Cytotoxicity Assay to monitor cytotoxicity in HepG2 cells - 0 hour (AID 1224882); also: nearly all actives have a fitted effect of over 35% in size
Outline: (§2)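 Real-time, homogeneous cytotoxicity readout: dead-cell DNA staining by CellTox Green in HepG2 monolayers, fluorescence measured at timed intervals up to 40 h of continuous compound exposure.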

[3] = A CellTox Green Cytotoxicity Assay to monitor cytotoxicity in HepG2 cells - 32 hour (AID 1224883); also: nearly all actives have a fitted effect of over 50% in size
Outline: as §2

[4] = A CellTox Green Cytotoxicity Assay to monitor cytotoxicity in HEK293 cells - 8 hour (AID 1224884); also: nearly all actives have a fitted effect of over 35% in size
Outline: as §1

[5] = qHTS RealTime-Glo MT Cell Viability Assay in HepG2 cells - 16 hour (AID 1224885); also: nearly all actives have a fitted effect of over 50% in size
Outline: (§3)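 Cells + NanoLuc/prosubstrate dispensed (600 cells/well) → 5 h at 37 C/5% CO2 → compounds in DMSO transferred → 40 h incubation at 37 C, luminescence read at 0, 8, 16, 24, 32, 40 h.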

[6] = qHTS RealTime-Glo MT Cell Viability Assay in HEK293 cells - 24 hour (AID 1224886); also: nearly all actives have a fitted effect of over 50% in size; also: potency is read from the fitted curve at half-maximal effect
Outline: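 Tox21 10K qHTS, HEK293, 600 cells/well, RealTime-Glo reagent co-dispensed with cells; 5 h preincubation, compound by pintool, 37 C, luminescence at 0–40 h.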

[7] = qHTS RealTime-Glo MT Cell Viability Assay in HEK293 cells - 8 hour (AID 1224887); also: nearly all actives have a fitted effect of over 50% in size; also: potency is read from the fitted curve at half-maximal effect
Outline: (§4)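 Nonlytic bioluminescent viability monitoring. HEK293 at 600 cells/well with reagent; 5 h settle; compound transfer by pintool; plates held at 37 C and read at set time points.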

[8] = qHTS RealTime-Glo MT Cell Viability Assay in HEK293 cells - 0 hour (AID 1224880); also: nearly all actives have a fitted effect of over 45% in size; also: potency is read from the fitted curve at half-maximal effect
Outline: as §4

[9] = qHTS RealTime-Glo MT Cell Viability Assay in HepG2 cells - 0 hour (AID 1224889); also: nearly all actives have a fitted effect of over 50% in size; also: potency is read from the fitted curve at half-maximal effect
Outline: as §3

[10] = A CellTox Green Cytotoxicity Assay to monitor cytotoxicity in HEK293 cells - 16 hour (AID 1224888); also: nearly all actives have a fitted effect of over 35% in size
Outline: as §1

Measured: Potency

CN1C(C)(C)CCCC1(C)C
inactive: [1] | [2] | [3] | [4] | [5] | [6] | [7]

COc1nccnc1NS(=O)(=O)c1ccc(N)cc1
inactive: [8] | [1] | [2] | [4] | [6] | [7] | [9]

O=C(O)Cc1ccc(Cl)cc1Cl
inactive: [8] | [1] | [4] | [5] | [6] | [7]

Cc1cc(C(C)(C)C)c(O)c(C)c1CC1=NCCN1
inactive: [8] | [1] | [2] | [4] | [5] | [6] | [7] | [10] | [9]

O=C(O)c1cc(Cl)cc([N+](=O)[O-])c1Cl
inactive: [1] | [2] | [3] | [4] | [5] | [6] | [7]

COC(=O)CCc1ccc(OCC(O)CNC(C)C)cc1 (stereo not drawn)
inactive: [8] | [1] | [2] | [4] | [5] | [6] | [7] | [9]

COc1ccc2nc(SCc3ncc(C)c(OC)c3C)[nH]c2c1
inactive: [8] | [1] | [2] | [4] | [5] | [10]

CC(=C(CCOC(=O)C(C)C)SSC(CCOC(=O)C(C)C)=C(C)N(C=O)Cc1cnc(C)nc1N)N(C=O)Cc1cnc(C)nc1N
inactive: [8] | [1] | [4] | [5] | [6] | [7] | [10]

O=C(Nc1ccc(Cl)c(Cl)c1)C1CC1
inactive: [1] | [2] | [3] | [4] | [5] | [10]
active: [6] 9.52 µM | [7] 19 µM

CC(=O)NCc1c(I)c(NC(C)=O)c(I)c(C(=O)O)c1I
inactive: [8] | [1] | [4] | [6] | [7] | [10] | [9]

O=C(OCc1ccccc1)C(=O)OCc1ccccc1
inactive: [8] | [1] | [2] | [4] | [6] | [7] | [10] | [9]

BrCc1cccc(Oc2ccccc2)c1
inactive: [8] | [1] | [2] | [4] | [5] | [6] | [7] | [10] | [9]

NCCN1CCOCC1
inactive: [8] | [1] | [2] | [4] | [5] | [6] | [7] | [9]

CN(C)CCOCCO
inactive: [8] | [1] | [2] | [4] | [6] | [7] | [10]

Brc1ccc(-c2ccccc2)cc1
inactive: [8] | [1] | [2] | [4] | [6] | [7] | [9]

COc1ccc2c(c1OC)C(=O)O[C@@H]2[C@H]1c2c(cc3c(c2OC)OCO3)CCN1C
inactive: [8] | [1] | [2] | [4] | [5] | [7] | [10] | [9]

COc1ccc(-c2cc(=O)c3c(O)cc(O[C@@H]4O[C@H](CO[C@@H]5O[C@@H](C)[C@H](O)[C@@H](O)[C@H]5O)[C@@H](O)[C@H](O)[C@H]4O)cc3o2)cc1O
inactive: [8] | [1] | [2] | [4] | [6] | [7] | [10]

O=S(=O)(O)CCN1CCN(CCO)CC1
inactive: [8] | [2] | [3] | [4] | [5] | [6] | [7] | [10] | [9]

CCOCCOC(=O)/C=C/c1ccc(OC)cc1
inactive: [8] | [1] | [2] | [4] | [6] | [7] | [9]

CC(CN)CC(C)(C)CCN (stereo not drawn)
inactive: [8] | [1] | [2] | [4] | [5] | [6] | [7] | [10] | [9]

CC(C)OC(=O)CCCCC(=O)OC(C)C
inactive: [1] | [2] | [3] | [4] | [5] | [6] | [7] | [10]

O=C(O)CCSSCCC(=O)O
inactive: [8] | [1] | [2] | [4] | [5] | [6] | [7] | [10] | [9]

Cc1ccccc1C(=O)Nc1ccc(C(=O)N2CCCC(N(C)C)c3ccccc32)cc1 (stereo not drawn)
inactive: [8] | [1] | [2] | [4] | [5] | [7] | [10] | [9]

CCCCCCCCCCl
inactive: [8] | [1] | [2] | [4] | [5] | [6] | [7] | [10] | [9]

CC(=O)c1sc(C)nc1C
inactive: [1] | [2] | [3] | [4] | [5] | [6] | [7] | [10]

Nc1ccc([N+](=O)[O-])c(N)c1
inactive: [1] | [2] | [3] | [4] | [5] | [6] | [7] | [10]

COCCOC(=O)C1=C(C)NC(C)=C(C(=O)OC(C)C)C1c1cccc([N+](=O)[O-])c1 (stereo not drawn)
active: [8] 2.39 µM | [9] 601 nM
inactive: [1] | [2] | [4] | [10]

CCCOC(=O)C(C)O (stereo not drawn)
inactive: [8] | [1] | [2] | [4] | [5] | [6] | [7] | [10] | [9]

O=C1c2ccccc2C(=O)N1CCl
inactive: [8] | [1] | [2] | [4] | [6] | [7] | [10] | [9]

CC(C)NCC(O)COc1cccc2[nH]ccc12 (stereo not drawn)
inactive: [1] | [2] | [4] | [5] | [6] | [7] | [9]

CCn1ccc(NS(=O)(=O)c2ccc(N)cc2)nc1=O
inactive: [1] | [2] | [4] | [5] | [6] | [7] | [9]

CC(=O)c1ccc2c(c1)Cc1ccccc1-2
inactive: [1] | [2] | [3] | [4] | [6] | [7] | [10] | [9]

Cc1ccc2ccc(Cl)cc2n1
inactive: [1] | [2] | [3] | [4] | [5] | [6] | [7] | [10] | [9]

CCc1ccc(C=O)cc1
inactive: [1] | [2] | [3] | [4] | [5] | [6] | [7] | [10]
